CYP2C9 act: CYP2C9 (human) activation; recombinant CYP2C9, luciferin-H conversion, luminescence; stronger effect = higher value; factor 1 = untreated enzyme, 0 = blocked; activation factor at 5 µM; 96,000 tested, 1.4% active; AID 1024;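 active = activation factor of 2 or more for CYP2C9 at a 5 µM dose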
Target sequence (P11712 whole entry, looked up): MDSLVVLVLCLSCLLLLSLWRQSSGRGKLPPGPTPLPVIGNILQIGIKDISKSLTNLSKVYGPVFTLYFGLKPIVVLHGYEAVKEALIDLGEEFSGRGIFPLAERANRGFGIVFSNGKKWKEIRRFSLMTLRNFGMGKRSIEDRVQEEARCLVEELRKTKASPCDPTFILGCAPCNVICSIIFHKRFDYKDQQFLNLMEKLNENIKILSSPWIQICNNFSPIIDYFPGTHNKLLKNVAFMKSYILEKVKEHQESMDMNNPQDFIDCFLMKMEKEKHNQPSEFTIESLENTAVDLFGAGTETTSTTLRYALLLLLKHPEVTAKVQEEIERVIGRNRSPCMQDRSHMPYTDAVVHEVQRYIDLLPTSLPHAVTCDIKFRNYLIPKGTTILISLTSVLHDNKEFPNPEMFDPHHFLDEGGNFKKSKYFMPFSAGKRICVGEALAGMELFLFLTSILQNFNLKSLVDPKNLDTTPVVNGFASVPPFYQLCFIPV
CYP2C19 act: increases human CYP2C19 enzyme activity; 96,000 tested, under 10 active; activation factor at 5 µM; P33261; recombinant CYP2C19, luciferin-H EGE luminescence; stronger effect = higher value; 0 = fully inhibited enzyme, 1 = untreated enzyme; AID 1025;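 active = activation factor of at least 2 at 5 µM in the primary screen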
CYP2C9 inhib: inhibitors of human CYP2C9; P11712; CYP2C9 Supersomes, luciferin-H conversion, luminescence; inhibition, % at 5 µM; 96,000 tested, 20% active;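 active = blocking of liver enzyme CYP2C9 beyond about 50% at 5 µM, limit read from the data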
CYP2C19 inhib: inhibitors of human CYP2C19; P33261; CYP2C19 Supersomes, luciferin-H EGE luminescence, 30 min; inhibition, % at 5 µM; 96,000 tested, 21% active;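 active = CYP2C19 inhibition above a set limit at 5 µM in the primary screen, cut at about 50% in these data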
Each line names hits and unclear results; the compound was inactive in the other large screens. Compounds with a hit are over-represented: about 31% of the library has one in this group of screens.

Cn1c(SC2CCCCC2=O)nnc1-c1ccncc1 (configuration not stated)	CYP2C19 inhib 70
CCCCOc1ccc(-c2cc(C(=O)NNC(=S)NCC)c3ccccc3n2)cc1	none
Cc1ccc(C(=O)Nc2ccncc2)o1	CYP2C19 inhib 73
O=C1c2ccccc2C(=O)N1c1ccc(S(=O)(=O)N2CCN(c3ccccc3)CC2)cc1	none
O=C(Nc1ccccc1)N1CCC(C(=O)N2CCN(S(=O)(=O)c3cccc(F)c3)CC2)CC1	none
CCn1c(COc2ccccc2)nnc1SCC(=O)c1cccc([N+](=O)[O-])c1	none
CN(C)CCOC(=O)c1cccc(Br)c1	none
COCCCN(C(C)=O)c1nc(-c2ccc(OC)cc2)cs1	none
CCC(C(=O)N1CCN(c2cccc(Cl)c2)CC1)c1ccccc1 (configuration not stated)	CYP2C9 inhib 100, CYP2C19 inhib 95
CC(C)CSc1ncnc2c1oc1nc3c(cc12)COC(C)(C)C3	CYP2C9 inhib 72
COC(=O)COc1ccc(S(=O)(=O)NCCC2=CCCCC2)cc1Cl	CYP2C19 inhib 96.9
O=S(=O)(NCCc1cn2ccccc2n1)c1cccs1	none
CCOc1ccc(-n2c(SC(C)C)nc3c(c2=O)SCC3)cc1	none
Cc1c(NC(=O)c2cccc(S(=O)(=O)N3CCOCC3)c2)c(=O)n(-c2ccccc2)n1C	none
O=C(CN1C(=O)CCSc2ccccc21)Nc1ccc(F)cc1	CYP2C9 inhib 80, CYP2C19 inhib 95
CC(=O)c1ccc(OC(C)C)c(CN2CCCCC2)c1	none
Cc1noc(C)c1S(=O)(=O)N1CCCC(C(=O)NCc2ccccn2)C1 (configuration not stated)	none
COC(=O)[C@H](C)NC(=O)Nc1cc(OC)ccc1OC	none
COc1ccc(S(=O)(=O)NCCSCc2cccc(C)c2)cc1Br	CYP2C9 act 2.1
COc1ccc(S(=O)(=O)NCCSc2ccc(C)cc2)cc1OC	CYP2C19 inhib 81.5
O=C(c1ccco1)N(CC1CCCO1)c1nc(-c2ccccc2)cs1 (configuration not stated)	CYP2C9 inhib 85, CYP2C19 inhib 87
CCN(CC)S(=O)(=O)c1ccc(NC(=O)c2ccccc2N(C)S(C)(=O)=O)cc1	CYP2C9 inhib 61
CCOc1ccc(OCC)c(NC(=O)CN2CCC(NC(=O)c3cccc(F)c3)CC2)c1	CYP2C9 inhib 68, CYP2C19 inhib 74
CC(=O)COc1ccc2c(C)c(C)c(=O)oc2c1	none
Cc1cc(OCC(=O)Nn2cnnc2)c(C)cc1Br	CYP2C9 inhib 90, CYP2C19 inhib 99
COc1ccc(NC(=O)C2CCN(S(=O)(=O)c3ccc(C)cc3)CC2)cc1OC	none
COC(=O)C1C(=O)/C(=C(/C)N2CCCC2)C(=O)CC1(C)C (configuration not stated)	none
N#Cc1cccc(Cn2nnc(-c3ccccc3)n2)c1	CYP2C19 inhib 69
COc1ccc(-c2n[nH]c(C)c2-c2cnn(-c3ccccc3)c2)c(O)c1C	CYP2C9 inhib 52
CCOC(=O)N1CCC(Nc2c(N3CCN(c4cccc(C(F)(F)F)c4)CC3)c(=O)c2=O)CC1	CYP2C9 inhib 58
COc1ccc(S(=O)(=O)NCCSc2ccccc2)cc1OC	CYP2C9 act 2.4, CYP2C19 inhib 97.2
CCNC(=O)CSc1ncnc2sccc12	none
O=C(CCCCCn1c(=O)[nH]c2ccccc2c1=O)NCCCN1CCN(c2ccccc2F)CC1	none
CC(C)COc1ccc(/C(O)=C2/C(=O)C(=O)N(CCN(C)C)C2c2ccncc2)cc1 (configuration not stated)	none
CCOCCOC(=O)C1=C(C)NC2=C(C(=O)CC(c3cccs3)C2)C1c1ccsc1 (configuration not stated)	none
CCOC(=O)C1=C(c2ccccc2)OC(N)=C(C#N)C1c1cccs1 (configuration not stated)	none
CCOc1ccc(NC(=O)c2cn(-c3ccc(OCC)cc3)c(=O)c3cc(OC)c(OC)cc23)cc1	none
COc1ccccc1Cn1c(CCCO)nc2ccccc21	CYP2C9 inhib 65, CYP2C19 inhib 84
C=CCn1c(SCCCC)nc(O)cc1=O	none
O=C(Nc1ccccc1)N1CCC(c2ccccc2)C1 (configuration not stated)	CYP2C19 inhib 73.3
O=C(CC1C(=O)NC2CCCCC2N1C(=O)c1ccc(F)cc1)Nc1ccccc1 (configuration not stated)	CYP2C9 inhib 56
COc1ccc(N2CCN(C(=O)C(Cc3ccccc3)n3cccc3)CC2)cc1 (configuration not stated)	CYP2C9 inhib 76, CYP2C19 inhib 93
O=C(CCN1CCC(c2ccccc2)C1)c1cccs1 (configuration not stated)	CYP2C19 inhib 78.2
Cn1nc(Oc2nc(N3CCOCC3)nc(N3CCOCC3)n2)ccc1=O	none
Cc1c(C(=O)NCc2cccs2)oc2ccc(Br)cc12	none
Cc1cc([N+](=O)[O-])ccc1NC(=S)NC(=O)C(c1ccccc1)c1ccccc1	CYP2C9 inhib 66
O=C(CCN1C(=O)S/C(=C\c2ccccc2)C1=O)Nc1ccc(S(=O)(=O)Nc2nccs2)cc1	CYP2C9 inhib 65
CCOC(=O)c1[nH]c2ccccc2c1NC(=O)c1ccc2c(c1)OCO2	none
COc1ccccc1N1CCN(C(CNS(=O)(=O)c2ccccc2)c2cccnc2)CC1 (configuration not stated)	CYP2C9 inhib 62, CYP2C19 inhib 86
COc1cccc(-c2cc(C(=O)NC3CCCC3)no2)c1	CYP2C19 inhib 80
CCOC(=O)CSc1nnc(CNc2ccccc2Cl)n1-c1ccccc1	none
CC1(C)CC(=O)C=C(Nc2cc(-c3ccccc3)[nH]n2)C1	CYP2C9 inhib 53
COC(=O)c1cccc(Nc2nc3ccccc3nc2C)c1	none
CC(NC(=O)C12CC3CC(C1)CC(n1cncn1)(C3)C2)C12CC3CC(CC(C3)C1)C2 (configuration not stated)	CYP2C9 inhib 71.7, CYP2C19 inhib 67.9
CCn1c(=O)n(CC)c2cc(S(N)(=O)=O)ccc21	none
COc1cc(C2C(C#N)=C(N)N(c3cccnc3)C3=C2C(=O)CC(C)(C)C3)ccc1O (configuration not stated)	none
COc1cccc(C2CC(c3cccc(OC)c3)n3nc(N)nc3N2)c1 (configuration not stated)	none
CCOC(=O)c1cc(-c2cccs2)nc2onc(C)c12	none
Cc1ccc(OCCN2CCN(c3ncnc4sc(C)c(C)c34)CC2)cc1	CYP2C9 inhib 89, CYP2C19 inhib 86
CN(CC(=O)NCc1ccccn1)S(=O)(=O)c1ccccc1	none
O=[N+]([O-])c1ccc2c(c1)C(N1CCOCC1)/C(=C/COc1ccc(F)cc1)O2 (configuration not stated)	CYP2C9 inhib 54, CYP2C19 inhib 84
Cc1ccc(S(=O)(=O)NCCSc2nnnn2-c2ccc(C(N)=O)cc2)cc1	none
Cc1ccc(C)c(NC(=O)CCc2ccc(S(=O)(=O)NC3CCCCC3)cc2)c1	CYP2C9 inhib 76, CYP2C19 inhib 84
COc1cccc(CNC(=O)C2CCN(S(=O)(=O)c3cccs3)CC2)c1	none
COc1ccc(Cl)cc1NC(=O)NC(C)c1ccncc1 (configuration not stated)	CYP2C9 inhib 92, CYP2C19 inhib 97
COc1ccccc1CNC(=O)c1ccc(OCc2c(C)noc2C)c(OC)c1	none
Cc1nc(SCC(=O)c2cccc([N+](=O)[O-])c2)n[nH]1	none
CC(SCc1ccccc1)C(=O)Nc1ccc2c(c1)OCO2 (configuration not stated)	CYP2C9 inhib 73, CYP2C19 inhib 98
Brc1cc2c(cc1Cn1c(-c3cncs3)nc3ccccc31)OCO2	none
COc1ccc(C2C(C(N)=O)=C(C)Nc3nc(-c4ccccc4Cl)nn32)c(OC)c1 (configuration not stated)	none
CN(C(=O)CCc1nc2ccccc2s1)c1ccccc1	CYP2C19 inhib 70
CCOc1ccccc1NC(=O)C1CCCN(S(=O)(=O)c2cccc3cccnc23)C1 (configuration not stated)	none
Cc1cccc(OCc2nnc(SCC(=O)c3cccs3)n2C)c1C	CYP2C9 inhib 53, CYP2C19 inhib 78
CCOc1c(Cl)cc(C(=O)Nc2ccccc2C(=O)O)cc1Cl	CYP2C9 inhib 59

Bioassay records deposited in PubChem by Sanford-Burnham Center for Chemical Genomics.
